# According to the supplement of paper PMC3342239:
# Counter-ions that a name gives are not always drawn.
# Test system: Saccharomyces cerevisiae
# Test: fraction of cells in G1 phase (DNA content, flow cytometry); higher = more cells with unreplicated DNA (G1 delay)
# Conditions: temperature: 30 C; YPD; JTY2953 pdr5 snq2 (sensitized); drug added to: cultures diluted from stationary phase; 6-7 h
# Summary of the method: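 S. cerevisiae grown in YPD at 30°C was exposed to library drugs. In one setup, overnight sensitized JTY2953 cultures were diluted 1∶200, given a final 20 µg/ml and fixed after 6–7 h, while other runs dosed dividing JTY2953 with fixation 6 h later or BY4741 with fixation 4.33 h later. Cells were ethanol-fixed, stained with SYTOX Green and analysed by flow cytometry at 10,000 events. The G1 fraction is the area of the Dean-Jett-Fox G1 peak divided by the summed G1 and G2/M areas.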
row,SMILES,fraction of cells in G1 phase
1,CC(=O)O[C@H]1C[C@@H]2CC[C@@H]3[C@H](CC[C@@]4(C)[C@H]3C[C@H]([N+]3(C)CCCCC3)[C@@H]4OC(C)=O)[C@@]2(C)C[C@@H]1N1CCCCC1 [Vecuronium Br] (35.8523 µM),0.478
2,CN1[C@@H]2CC[C@H]1C[C@@H](OC(=O)c1c[nH]c3ccccc13)C2 [Tropisetron HCl] (70.3331 µM),0.469
3,NS(=O)(=O)Cc1noc2ccccc12 [Zonisamide] (94.238 µM),0.51
4,O=C(O)Cc1sc(-c2ccccc2)nc1-c1ccc(Cl)cc1 [Fentiazac] (60.6414 µM),0.533
5,CC(C)NCC(O)COc1cccc2[nH]ccc12 (stereo unspecified) [Pindolol] (80.5387 µM),0.515
6,COC(=O)Nc1nc2cc(C(=O)c3ccccc3)ccc2[nH]1 [Mebendazol] (67.7277 µM),0.352
7,C[C@@H](O)[C@H]1C(=O)N2C(C(=O)O)=C(SCCNC=N)C[C@H]12 [Imipenem] (66.8112 µM),0.486
8,O=P(O)(O)C(Cl)(Cl)P(=O)(O)O [Clodronate disodium] (81.6683 µM),0.505
9,CCOC(=O)c1cnc2c(cnn2CC)c1NN=C(C)C [Etazolate] (69.1229 µM),0.5
10,CC[C@H]1OC(=O)[C@H](C)[C@@H](O[C@H]2C[C@@](C)(OC)[C@@H](O)[C@H](C)O2)[C@H](C)[C@@H](O[C@@H]2O[C@H](C)C[C@H](N(C)C)[C@H]2O)[C@](C)(OC)C[C@@H](C)C(=O)[C@H](C)[C@@H](O)[C@]1(C)O [Clarithromycin] (26.7389 µM),0.489
11,CN(Cc1cc(Br)cc(Br)c1N)C1CCCCC1 [Bromhexine HCl] (53.1721 µM),0.466
12,C[N+](C)(C)[C@@H](Cc1c[nH]c(=S)[nH]1)C(=O)[O-] [Ergothioneine] (87.2209 µM),0.464
13,Cn1c(=O)c2c(ncn2CC2OCCO2)n(C)c1=O [Doxofylline] (75.1149 µM),0.465
14,Cc1cnc(C(=O)O)c[n+]1[O-] [Acipimox] (129.764 µM),0.493
15,CO[C@@H]1[C@@H](OC(N)=O)[C@@H](O)[C@H](Oc2ccc3c(O)c(NC(=O)c4ccc(O)c(CC=C(C)C)c4)c(=O)oc3c2C)OC1(C)C [Novobiocin Na] (32.6456 µM),0.513
16,CCOC(=O)C1=C[C@@H](OC(CC)CC)[C@H](NC(C)=O)[C@@H](N)C1 [Oseltamivir] (64.0179 µM),0.472
